In all, about 38,000 compounds went through this assay and about 1,200 (3.2%) showed an effect of 50% or more. The median lay at about -58%. Many of the other results were omitted from the sample, so strong results are more common in it than they were.
These compounds were tested on Plasmodium falciparum (assay: Calibr Malaria Delayed Death Assay SOP). Settings: concentration 4.99e-06 (unit not given; other assays of the set use mol/L).
Assay type: functional, organism-based
Parameters: scale not given: in the data most compounds retested in dose-response had high values
For `Cc1cnc(C(=O)N(CCN(C)C)Cc2ccc(Cl)cc2)cn1`, the “Percent Effect” value was -38.51%. For `CC1(C)CCN1C(=O)c1cc(F)cc2[nH]cnc12`, the “Percent Effect” value was -143.1%. `CNS(=O)(=O)CCCN1CCCCCC1c1ccc(C)o1` (stereo not drawn) was tested, and the “Percent Effect” value was 7.133%. `CC(C)Oc1cccc(C(O)CNC(=O)NCc2cccs2)c1` (stereo not drawn) was tested, and the “Percent Effect” value was -103.2%. For `Oc1ccc(Cl)cc1CNCc1cccc(C(F)(F)F)c1`, the “Percent Effect” value was 88.68%. `Cc1nc(CCNc2nc(N(C)C)nc3c2CCCC3)cc(=O)[nH]1` was tested, and the “Percent Effect” value was -16.34%. In the case of `Cc1noc(C)c1CN1C[C@@H]2CCCO[C@@H]2[C@H](Nc2ccccn2)C1.O=C(O)C(F)(F)F.O=C(O)C(F)(F)F`, the “Percent Effect” value is reported as -37.64%. `NC(CC1CCCC1)c1ccc(Oc2ccccc2)cc1` (stereo not drawn) was tested, and the “Percent Effect” value was 80.17%. For `Cc1cc(C(N)=O)c(N2C[C@@H](C)[C@@](C)(O)C2)nc1C`, the “Percent Effect” value was -47.89%. For `Cc1ccc(N2CCCC(c3[nH]ncc3-c3ccccc3)C2)nn1` (stereo not drawn), the “Percent Effect” value was 25.38%. With `Cn1cc(CN2C[C@H]3CCC[C@@H](CNc4ncccn4)[C@H]3C2)cn1.O=C(O)C(F)(F)F` the “Percent Effect” value was -87.54%. For `Cc1ccc(CN2CC3(CCN(C(=O)Cc4ccc(Cl)cc4)C3)C2)o1`, the “Percent Effect” value was -2.786%. With `c1ccc(CO[C@H]2CO[C@@]3(CCCN(Cc4ccncc4)C3)C2)nc1` the “Percent Effect” value was -35.86%. `Cn1c(CN2CCOCC2)cc(=O)c(O)c1CN1CCCCC1` was tested, and the “Percent Effect” value was -218.7%. For `O=C(O)C(F)(F)F.O=S(=O)(C1CC1)N1C[C@H]2CCC[C@@]2(COCc2ccccn2)C1`, the “Percent Effect” value was 2.137%. With `Cc1cnc(C(=O)N2CCCC(n3cccn3)C2)cn1` (stereo not drawn) the “Percent Effect” value was -66.69%. In the case of `Cl.Cl.OC(CN1CCN(Cc2ccc(F)c(F)c2)CC1)C1CC1` (stereo not drawn), the “Percent Effect” value is reported as -18%. In the case of `CCc1ccc(C(=O)N2CCN(CC(O)CC)CC2)o1` (stereo not drawn), the “Percent Effect” value is reported as -8.781%. For `CC(=O)NCCC1CCCCN1S(=O)(=O)c1cccc(C#N)c1` (stereo not drawn), the “Percent Effect” value was -38.39%. For `Cc1nnc([C@@H]2CC[C@@H]3[C@@H](CCN3C3CCC3)O2)o1`, the “Percent Effect” value was -20.01%. In the case of `CC(=O)N1CCN(CCNS(=O)(=O)c2cc(F)cc(F)c2)CC1`, the “Percent Effect” value is reported as -120.9%. For `Cc1ccc(CN2CCc3c(COC(C)C)nn(C)c3C2)s1.O=C(O)C(F)(F)F`, the “Percent Effect” value was -19.42%. With `Cc1cccc(CN2CC3(CCN(S(=O)(=O)C4CC4)CC3)OCC2=O)n1.O=C(O)C(F)(F)F` the “Percent Effect” value was -75.59%. With `CNC(=O)CC1CC2(CCNCC2)c2cc(F)ccc21` (stereo not drawn) the “Percent Effect” value was -118.7%. For `CCc1nc(C2CCCN2CC(=O)Nc2cc(C)nn2C)no1` (stereo not drawn), the “Percent Effect” value was -146.1%. In the case of `CN1CCN(c2nccc(-c3cncnc3C3CCCCC3)n2)CC1`, the “Percent Effect” value is reported as 60.54%. For `Cc1ncsc1C(=O)OCC1CCN(c2ccccc2)C1` (stereo not drawn), the “Percent Effect” value was 9.637%. With `Cc1ccc(C(=O)N2CCO[C@H]3[C@H](OCC4CCOCC4)CC[C@@H]32)o1` the “Percent Effect” value was -19.31%. In the case of `CCc1nccn1-c1cncc(C2CCCN2Cc2ccccn2)n1` (stereo not drawn), the “Percent Effect” value is reported as -28.75%. For `Cn1cnnc1CCC(=O)N1CCCC(OCc2cccnc2)C1` (stereo not drawn), the “Percent Effect” value was -207.3%. With `Cc1cc(NC(=O)N(C)CCN2CCN(c3ccccc3)CC2)on1` the “Percent Effect” value was -52.94%. In the case of `COCCn1ccnc1C1CCCN(c2ncnc3c(C)csc23)C1` (stereo not drawn), the “Percent Effect” value is reported as -130.5%. With `COc1cccc(CNc2nnc(C(C)(C)C)o2)c1OC` the “Percent Effect” value was -115.2%. For `CC(NS(C)(=O)=O)c1nc(-c2ccc(Br)cc2)no1` (stereo not drawn), the “Percent Effect” value was -124.5%. For `COc1ccc(-n2nnnc2C(C)(C)Nc2ccc(C)cc2C)cc1`, the “Percent Effect” value was -134.7%. With `C[C@@H]1CN(Cc2cc(C3CCCCC3)no2)CC[C@]1(C)O` the “Percent Effect” value was -5.788%. With `CC(C)(C)OCC1CN(CC2CC2)S(=O)(=O)c2cnccc2O1` (stereo not drawn) the “Percent Effect” value was -18.82%. `O=C(CCC1CCCO1)NCCCC(=O)Nc1ccc(Cl)cc1` (stereo not drawn) was tested, and the “Percent Effect” value was -199.2%. With `COC1CCN(CCNC(=O)NCC(C)c2cccc(C)c2)CC1` (stereo not drawn) the “Percent Effect” value was 54%. In the case of `COc1ccccc1CCN[C@@H]1c2ccccc2C2(CCNCC2)[C@H]1O`, the “Percent Effect” value is reported as 81.73%. With `CC(C(=O)NCc1cn2cc(Br)ccc2n1)S(C)(=O)=O` (stereo not drawn) the “Percent Effect” value was -87.47%. `CN1C(=O)C2(CCCN(C(=O)c3ccc(=O)n(C)n3)C2)c2ccccc21` (stereo not drawn) was tested, and the “Percent Effect” value was -36.85%. With `Cn1cc(C2CCCN2C(=O)c2cnc(-c3ncccn3)s2)cn1` (stereo not drawn) the “Percent Effect” value was -23.4%. `CC(C)(C)[S+]([O-])CCNC(=O)c1ccc(Cl)c2cccnc12` (stereo not drawn) was tested, and the “Percent Effect” value was -47.19%. For `COc1cccc(CN2CCCC2c2cccc(F)c2)c1OC` (stereo not drawn), the “Percent Effect” value was 53.66%. With `O=C(NCc1c[nH]c(=O)[nH]c1=O)C1CCOc2ccccc2C1` (stereo not drawn) the “Percent Effect” value was -114.6%. In the case of `CCCN1CCC2(CC1)COc1ccccc1S(=O)(=O)N(CC1CC1)C2.O=C(O)C(F)(F)F`, the “Percent Effect” value is reported as -32.31%. `Fc1cccc(CN2CCOCC3(CCN(C4CCOCC4)C3)C2)c1.O=C(O)C(F)(F)F.O=C(O)C(F)(F)F` (stereo not drawn) was tested, and the “Percent Effect” value was 77.57%. With `O=C(c1ccc(-n2cccc2)c(F)c1)N1CCCN2CCCC2C1` (stereo not drawn) the “Percent Effect” value was 6.651%. For `CN1CCC(CCNC(=O)N2CCN(Cc3ccon3)CC2)CC1`, the “Percent Effect” value was -51.38%. With `Cc1ccccc1N1CC2(CCN(S(=O)(=O)C3CC3)C2)CC1=O` (stereo not drawn) the “Percent Effect” value was -190.8%. For `Cc1cc(C2CCCN(CC(=O)N3CCc4ccccc43)C2)n[nH]1` (stereo not drawn), the “Percent Effect” value was -86.51%. With `COCCCN(C)c1nc(-c2ccncc2)nc2c1CCN(C(C)=O)C2` the “Percent Effect” value was -86.15%. For `CNc1nc2c(s1)C(=O)CN(C(=O)NCCc1ccccc1)C2`, the “Percent Effect” value was -35.41%. In the case of `c1ccc(Cc2n[nH]c(C3CCOC3)n2)cc1` (stereo not drawn), the “Percent Effect” value is reported as -53.42%. With `Cc1ccc(C(CNCc2ccc(C#N)cc2)N2CCOCC2)s1` (stereo not drawn) the “Percent Effect” value was 50.98%. With `CNC(=O)C1CCCN1c1nc(C)c2ccccc2n1` (stereo not drawn) the “Percent Effect” value was -23.49%. In the case of `CCCOc1cc(C)ccc1NC(=O)NCCNC(=O)C(C)C`, the “Percent Effect” value is reported as -67.23%. In the case of `O=C1COC2(CCN(C(=O)[C@H]3CCCO3)CC2)CN1Cc1ccccn1`, the “Percent Effect” value is reported as -79.26%. With `CCn1cc(-c2n[nH]c(=O)n2-c2ccc3c(c2)OCO3)c(C)n1` the “Percent Effect” value was -101.4%. For `COCCCNC(=O)Cn1c(-c2cccc(Cl)c2)nc(C)cc1=O`, the “Percent Effect” value was -51.33%. With `Cc1ccc(CN2CCC3(CC2)CC3CN(C)Cc2cccnc2)o1.O=C(O)C(F)(F)F.O=C(O)C(F)(F)F.O=C(O)C(F)(F)F` (stereo not drawn) the “Percent Effect” value was 69.86%. With `O[C@H]1CC[C@@H](Cc2cc(-c3ccc(F)cc3)on2)O[C@@H]1CNCC1CC1` the “Percent Effect” value was 62.55%. With `CCc1ccc(CN(CCN(C)C)Cc2ccc(C)s2)nc1` the “Percent Effect” value was 91.79%. `CCn1cc(CN2CCN(C(=O)c3cc(C)c(C)s3)CC2)c(C)n1` was tested, and the “Percent Effect” value was -80.19%. For `CC(C)N(C)[C@@H]1CCN(Cc2ccoc2)[C@H]1Cc1ccccc1`, the “Percent Effect” value was 9.124%. `c1cnc(-c2nc(C3CCOC3)no2)cn1` (stereo not drawn) was tested, and the “Percent Effect” value was -46.11%. `c1ccc(CNc2ncc(CN3CCCN4CCC[C@H]4C3)cn2)cc1` was tested, and the “Percent Effect” value was -75.33%. For `Cc1ccc(CN2Cc3nccn3CC(Cn3cccn3)C2)s1.O=C(O)C(F)(F)F` (stereo not drawn), the “Percent Effect” value was -33.05%. `CO[C@H]1CNC[C@@H]1NC(=O)c1cc(C)nc2c(C)cc(C)cc12` was tested, and the “Percent Effect” value was 73.93%. In the case of `Cc1noc(C)c1CN1CCO[C@H]2CN(C3CCOCC3)C[C@H]21.O=C(O)C(F)(F)F`, the “Percent Effect” value is reported as 1.266%. `O=C(c1ccnc(N2CCOC(C(F)(F)F)C2)c1)N1CCCC1` (stereo not drawn) was tested, and the “Percent Effect” value was -34.44%. For `Cc1occc1C(=O)NCC1OCCc2cn(C)nc21.O=C(O)C(F)(F)F` (stereo not drawn), the “Percent Effect” value was -17.21%. For `Cc1ccsc1C(Cc1ccccc1)NC(=O)CNC(=O)C1CC1` (stereo not drawn), the “Percent Effect” value was 68.17%. With `CSCc1noc(CN2CC(Cc3ccccc3)CC2=O)n1` (stereo not drawn) the “Percent Effect” value was -65.09%. For `CS(=O)(=O)NC[C@H]1Cn2c(-c3ccc(F)cc3)cnc2CO1`, the “Percent Effect” value was -35.88%. With `Fc1ccccc1Sc1ccccc1CNC1=NCCN1.I` the “Percent Effect” value was 76.79%. For `CNC(=O)c1cc2c(nc1NCC1CC1)CCN(c1ncccn1)CC2`, the “Percent Effect” value was -64.19%. `CS(=O)(=O)N1CCC(CNC(=O)C2CCC2)CC1` was tested, and the “Percent Effect” value was -20.15%. With `CC(C)Nc1cc(N2CCC(n3cc(CCO)nn3)CC2)ncn1` the “Percent Effect” value was -78.28%. In the case of `COc1cc(CN2CCCC2c2cccc(F)c2)cc(OC)c1OC` (stereo not drawn), the “Percent Effect” value is reported as 25.35%. In the case of `COC(=O)CCC(=O)N1CCC2(CN(Cc3ccccc3)C2)C1`, the “Percent Effect” value is reported as -61.64%. With `Clc1snnc1CN1CCN(c2nccs2)CC1` the “Percent Effect” value was -49.26%. For `CC(C)CN1CCCC1c1ccc(C(=O)Nc2cc[nH]n2)s1` (stereo not drawn), the “Percent Effect” value was 42.59%. `COc1ccc(N2CCCC3(C2)CN(c2nncs2)CCO3)cc1` (stereo not drawn) was tested, and the “Percent Effect” value was 87.98%. In the case of `N#CC1CCCN(c2nc(-c3ccccc3)nc3c2CCNCC3)C1` (stereo not drawn), the “Percent Effect” value is reported as 79.11%. `O=C(Nc1c(N2CCCC2)cccc1N1CCCC1)c1ccccn1` was tested, and the “Percent Effect” value was -13.71%. In the case of `O=C(O)C(F)(F)F.c1cnc(N2CCCC3(CCN(CC4CCC4)C3)C2)nc1` (stereo not drawn), the “Percent Effect” value is reported as 51.49%. With `CC(=O)N1CCN2C[C@H](CO)[C@@H](c3ccccc3)[C@H]2C1` the “Percent Effect” value was -67.98%. For `Cc1cc(NC(=O)Cc2ccc3c(c2)OCO3)n(C)n1`, the “Percent Effect” value was -77.02%. In the case of `Cc1ncc(CN(C)CCO)c2cc(C(=O)c3ccc(Br)cc3)oc12.Cl`, the “Percent Effect” value is reported as 47.82%. In the case of `CN(C)Cc1ccccc1CN(C)c1ncnc2[nH]ccc12`, the “Percent Effect” value is reported as 27.74%. For `c1cnc(N2CCCC(c3n[nH]c4ncccc34)C2)nc1` (stereo not drawn), the “Percent Effect” value was -55.39%. In the case of `Cc1nc2c(c(NCC(O)C(F)(F)F)n1)CCNCC2` (stereo not drawn), the “Percent Effect” value is reported as -130.8%. In the case of `COc1ccc(CNCC2CN(C3CC3)CCO2)cc1F` (stereo not drawn), the “Percent Effect” value is reported as -41.72%. For `Clc1ccc(C2(NCc3noc(C4CC4)n3)CCCC2)cc1`, the “Percent Effect” value was 66.68%. `Cc1c(C)n(-c2ccccn2)c2nc3c(c(N)c12)CCCC3` was tested, and the “Percent Effect” value was 19.64%. With `CC(C)N(C)[C@@H]1CCN(S(C)(=O)=O)[C@H]1Cc1ccccc1` the “Percent Effect” value was 53.16%. `CCCC(O)CN1CCC(=O)N(C)Cc2cc(F)ccc21` (stereo not drawn) was tested, and the “Percent Effect” value was -57.01%. `CC(=O)NC1CCN(c2nc(N)nc3c2CCCC3)C1` (stereo not drawn) was tested, and the “Percent Effect” value was -119.8%. For `O=C(c1ccoc1)N1CC[C@H]2C[C@@H](c3nnc(C4CC4)o3)O[C@@H]2C1`, the “Percent Effect” value was -57.61%. In the case of `CC(C)(O)CN1CCN(C(=O)c2cccn2Cc2ccccc2)CC1`, the “Percent Effect” value is reported as -70.89%. For `Cc1cc(C)c2cc(CNC(C)C)c3nn(C)c(=O)n3c2c1`, the “Percent Effect” value was 20.42%. For `Nc1nc(CN2CCCC(Cn3cncn3)C2)nc2ccccc12` (stereo not drawn), the “Percent Effect” value was -138.6%. For `O=C1CN(C(=O)c2ccc(Cl)cc2)CC(O)CN1Cc1cccs1` (stereo not drawn), the “Percent Effect” value was -105.2%. In the case of `COCCN1CCC(NCc2cccc(C)c2)C1` (stereo not drawn), the “Percent Effect” value is reported as -16.89%. `O=C(NCC1CC1)C1CCC2(CCN(C(=O)c3ccccn3)CC2)O1.O=C(O)C(F)(F)F` (stereo not drawn) was tested, and the “Percent Effect” value was -137.4%. In the case of `Cc1ccccc1CC1(C(=O)O)CCCN(c2ncnc3[nH]ccc23)C1` (stereo not drawn), the “Percent Effect” value is reported as -4.529%.

Source: ChEMBL document CHEMBL3988442, “University of Dundee, Small-Polar-MMV Screening Library” (2021)
